High-throughput results from PubChem.
Only some compounds are listed: those with a hit (about 3.6% of all), similar ones and a draw of the others.
APOBEC3G inh – blocks human APOBEC3G single-stranded DNA deamination | AID 493012 | Q9HC16 | inhibition, % at 20 µM | recombinant A3G, ssDNA deamination FAM/TAMRA fluorescence | actives 0.28% (n = 330,000);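 active = inhibition of at least 40% at 20 µM, with no more than 30% in the related APOBEC3A deaminase screen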;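 also: plate controls were DMSO wells with A3G for no effect and wells lacking A3G enzyme for full effect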
MITF act – MITF TRPM1 promoter activation in melanoma cells | SK-MEL-5 TRPM1-promoter luciferase, 24 h; % of positive control, neutral wells = 0 | activation, % at 12.5 µM | actives 0.75% (n = 300,000) | AID 588334;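 active = mean activation of at least 80% with every replicate also reaching 80%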;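 also: 0% = neutral control wells and 100% = parthenolide positive control wells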
Wnt act – Wnt/beta-catenin pathway activation; Wnt/beta-catenin reporter cell assay, activator, plate reader; activation, % at 9.35 µM; actives 1.2% (n = 300,000); AID 743398; in the data active = activation above about 30%, passing the limit was not always enough;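 also: 0% = neutral control wells and 100% = positive control wells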
APOBEC3A inh – inhibitors of human APOBEC3A DNA deaminase. P31941. recombinant A3A, FAM/TAMRA ssDNA deamination fluorescence. inhibition, % at 20 µM. actives 0.41% (n = 330,000);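 active = at least 40% inhibition at 20 µM here, with at most 30% in a related deaminase screen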;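 also: plate controls were A3A with DMSO for no effect and wells lacking A3A enzyme for full effect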
Target sequence (P31941 whole entry, looked up): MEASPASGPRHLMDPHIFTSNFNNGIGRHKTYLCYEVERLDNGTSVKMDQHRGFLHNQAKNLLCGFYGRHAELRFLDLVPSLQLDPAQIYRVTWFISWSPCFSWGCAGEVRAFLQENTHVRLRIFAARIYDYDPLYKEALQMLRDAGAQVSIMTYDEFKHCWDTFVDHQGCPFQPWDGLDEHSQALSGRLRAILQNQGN
esBAF inh – blocks esBAF chromatin remodeling in mouse ES cells. actives 2% (n = 350,000). Bmi1-luciferase knock-in reporter, 24 h; 100% = twice the neutral-well signal. reporter increase, % at 12.5 µM; in the data active = activation above about 40%;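 also: 0% = median of the plate's neutral control wells and 100% = double that signal; a rise in the Bmi1 reporter signal indicates esBAF inhibition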
PHOSPHO1 inh – PHOSPHO1 (human) inhibition. recombinant PHOSPHO1, absorbance phosphatase assay. actives 1.1% (n = 290,000). inhibition, % at 13.3 µM; in the data active = inhibition above about 60%
Target sequence (Q8TCT1 whole entry, looked up): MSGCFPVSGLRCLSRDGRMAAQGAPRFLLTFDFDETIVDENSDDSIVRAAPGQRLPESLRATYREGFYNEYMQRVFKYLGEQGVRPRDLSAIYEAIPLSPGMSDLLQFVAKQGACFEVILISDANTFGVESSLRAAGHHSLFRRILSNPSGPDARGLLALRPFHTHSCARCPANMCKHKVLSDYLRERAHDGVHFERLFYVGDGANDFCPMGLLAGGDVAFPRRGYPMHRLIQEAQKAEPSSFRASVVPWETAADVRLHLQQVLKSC
APOBEC3A confirm – APOBEC3A (human) deaminase inhibition, confirmed | shares compounds with APOBEC3A inh | recombinant A3A, ssDNA deaminase UDG fluorescence assay | inhibition, % at 20 µM | actives 63% (n = 1,400) | AID 493151;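 active = inhibition reaching a set limit, 80% of the first screen's cutoff, at 20 µM in any replicate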;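 also: plate controls were DMSO wells with A3A for no effect and wells lacking A3A enzyme for full effect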
UDG A3A counter – counter-screen for APOBEC3A inhibitors: UDG; shares compounds with APOBEC3A inh; UDG counterscreen, FAM/TAMRA uracil oligo fluorescence; inhibition, % at 20 µM; 1,000 tested, under 10 active; AID 504714; call rule not given here
An asterisk follows results filed as active; nt = not tested or not shown.

SMILES	APOBEC3G inh	MITF act	Wnt act	APOBEC3A inh	esBAF inh	PHOSPHO1 inh	APOBEC3A confirm	UDG A3A counter
CCOC(=O)C1(Cc2cccc(OC)c2)CCCN(C(=O)c2cc(CC(C)C)[nH]n2)C1 (stereo not drawn)	-9	68	0	-2	nt	38	nt	nt
C[C@@H]1CN([C@H](C)CO)C(=O)c2cccc(NS(C)(=O)=O)c2O[C@@H]1CN(C)C	nt	nt	nt	nt	2	nt	nt	nt
CC(C)C(=O)N1CCN(c2ccc([N+](=O)[O-])cc2Cl)CC1	15	5	1	55*	nt	0	17*	-2
Cc1ccc(Nc2nc3ccccc3n3nnnc23)cc1	3	13	-4	46*	21	45	1	nt
S=C(Nc1cccnc1)NC1CCCCCCC1	-8	2	9	-3	nt	-15	nt	nt
O=C(CN1CCOCC1)NCC[C@H]1CC[C@H](NS(=O)(=O)c2ccc(F)cc2)[C@@H](CO)O1	nt	nt	nt	nt	-1	nt	nt	nt
C[C@H](CO)N1C[C@H](C)[C@@H](CN(C)C(=O)C2CC2)Oc2cc(C#CC3CCCC3)ccc2S1(=O)=O	nt	nt	nt	nt	-3	nt	nt	nt
Clc1ccc(/C=N/NC(=Nc2ccccc2)c2ccccn2)c(Cl)c1	-2	14	nt	-2	-13	36	nt	nt
CCC(=O)c1ccc(OC(=O)c2cccs2)cc1	-8	14	-7	-4	-8	nt	nt	nt
COc1ccccc1NC(=O)Nc1ccc2c(c1)OC[C@H](C)NC[C@@H](C)[C@H](OC)CN(C)C2=O	nt	nt	nt	nt	-1	nt	nt	nt
CO[C@@H]1CN(C)C(=O)c2ccc(NC(=O)c3cc(C)on3)cc2OC[C@@H](C)N(S(=O)(=O)c2cccc(C)c2)C[C@H]1C	nt	nt	nt	nt	3	nt	nt	nt
CN(C(=O)COc1ncnc2ccccc12)C1CCCCC1	-8	-2	-1	-14	-1	nt	nt	nt
Cc1c(-c2ccnc3cc(C(=O)O)nn23)cnn1C	-7	5	-3	49*	nt	12	32*	0
O=C(NCCc1ccccc1)c1ccc2c(c1)OCCCO2	6	-91	-12	42*	-82	30	51*	2
CSc1nc2sc3c(c2c(=O)n1C1CCCCC1)CCN(C)C3	19	9	nt	47*	3	-14	20	nt
O=c1[nH]c(=O)n(CCc2ccc(F)cc2)c(O)c1C=NCc1ccc2c(c1)OCO2	20	nt	nt	68*	-5	7	2	nt
O=C(NC(=S)NCCc1ccccc1)c1ccccc1F	-4	17	4	-2	-1	23	nt	nt
Cc1ccc(S(=O)(=O)N(C)C[C@@H]2Oc3ccc(NC(=O)CCN4CCOCC4)cc3CC(=O)N([C@H](C)CO)C[C@@H]2C)cc1	nt	nt	nt	nt	-2	nt	nt	nt
Cc1cc(-c2ccc(F)cc2)nc2cc(C(N)=O)nn12	-2	-4	nt	8	nt	7	nt	nt
CCCc1nc2sc3c(SCC(=O)NCc4ccco4)ncnc3c2c2c1CCC2	26	8	nt	54*	28	-4	42*	-3
COc1ccccc1NC1=C(Cl)C(=O)N(c2ccccc2)C1=O	13	9	nt	1	nt	-13	nt	nt
CCc1n(CC(O)COCc2ccccc2)c2ccccc2[n+]1C (stereo not drawn)	16	10	-1	58*	nt	-62	79*	-2
COC(=O)C(C)Sc1ncnc2c1nnn2-c1ccc(F)cc1 (stereo not drawn)	-4	11	nt	-3	14	16	nt	nt
O=C1ON=C(c2ccccc2[N+](=O)[O-])/C1=C/c1cccc([N+](=O)[O-])c1O	17	-4	-2	57*	-8	nt	83*	-1
O=C(c1ccc(=O)oc1)N1CCOCC1	29	5	-3	95*	0	16	84*	nt
C[N+]12CCCCC1C(COC(=O)c1ccc3c(c1)OCO3)CCC2 (stereo not drawn)	28	4	-4	58*	1	-6	48*	nt
